KCNQ2 pot = enhances the rat KCNQ2 potassium channel. O88943. CHO-K1 KCNQ2, FluxOR thallium flux fluorescence; stronger effect = higher value. B-score at 10 µM. 310,000 compounds, 0.54% hits. AID 2239;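 active means fluorescence ratio B-score at least 3 SD of library B-scores, with initial fluorescence B-score within 3 of them, cut at about 5.3 in these data; same plate scores as AID 2156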;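 further: B-score of peak minus minimum over baseline fluorescence ratio after K+ and Tl+ stimulus; positive B-score means potentiation of KCNQ2 with more thallium influx and brighter signal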
Target sequence (O88943 whole entry, looked up): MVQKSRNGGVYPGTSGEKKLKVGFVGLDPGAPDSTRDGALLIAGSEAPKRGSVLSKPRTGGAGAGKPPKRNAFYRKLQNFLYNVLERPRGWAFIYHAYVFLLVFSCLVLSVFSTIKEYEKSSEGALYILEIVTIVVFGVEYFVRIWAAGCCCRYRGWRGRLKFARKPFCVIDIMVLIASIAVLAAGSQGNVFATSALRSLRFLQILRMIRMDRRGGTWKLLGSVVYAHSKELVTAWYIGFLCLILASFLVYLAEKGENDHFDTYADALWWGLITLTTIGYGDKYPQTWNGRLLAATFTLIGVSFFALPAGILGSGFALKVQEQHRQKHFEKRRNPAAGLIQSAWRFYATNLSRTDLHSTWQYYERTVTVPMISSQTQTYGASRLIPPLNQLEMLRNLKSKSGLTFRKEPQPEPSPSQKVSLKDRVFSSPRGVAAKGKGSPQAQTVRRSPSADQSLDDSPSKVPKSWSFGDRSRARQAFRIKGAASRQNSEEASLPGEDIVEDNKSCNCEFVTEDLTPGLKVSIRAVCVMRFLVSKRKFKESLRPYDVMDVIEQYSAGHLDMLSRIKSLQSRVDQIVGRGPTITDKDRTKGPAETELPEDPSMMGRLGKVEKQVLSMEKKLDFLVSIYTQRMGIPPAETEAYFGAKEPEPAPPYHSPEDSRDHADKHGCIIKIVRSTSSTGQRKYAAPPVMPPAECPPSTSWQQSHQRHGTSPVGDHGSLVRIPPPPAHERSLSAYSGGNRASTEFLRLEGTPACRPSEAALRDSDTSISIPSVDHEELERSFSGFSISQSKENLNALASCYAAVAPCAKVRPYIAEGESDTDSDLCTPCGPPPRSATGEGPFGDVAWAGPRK
KCNQ2 inh = inhibitors of rat KCNQ2 potassium channel; 310,000 compounds, 1.1% hits; B-score at 10 µM; CHO-K1 KCNQ2, FluxOR thallium flux, 20 min; stronger effect = lower value; O88943;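 active means fluorescence ratio B-score at most minus 3 library SDs, with starting brightness B-score within 2 library SDs, cut at about -5.5 in these data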
Kir21 conf inh = confirmation of mouse Kir2.1 potassium channel inhibitors; 2,300 compounds, 41% hits; Kir2.1-expressing cells, FluxOR thallium flux fluorescence; stronger effect = lower value; shares compounds with KCNQ2 pot; Tl flux remaining, % of negative control (stronger effect = lower value), % at 10 µM;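 active means Primary-screen hit whose thallium flux fell at least 3 control SD below untreated wells in both duplicates, with normal baseline fluorescence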
HEK293 Tl flux = alters thallium flux in parental HEK293 cells, Kir2.1 counter-screen. shares compounds with KCNQ2 pot. FluxOR thallium flux fluorescence; 0% = unstimulated blank wells. FluxOR signal as % of negative control (100 = no effect), % at 10 µM. 2,300 compounds, 19% hits;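 active means dye signal at least 3 control SD above or below untreated wells in both duplicates, raw fluorescence within 3, either direction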;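 further: percent is based on the flux ratio of peak minus minimum fluorescence over baseline F0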
CHO-K1 Tl ctr = alters thallium flux in parental CHO-K1 cells, KCNQ2 counter-screen; 1,200 compounds, 43% hits; shares compounds with KCNQ2 pot; FluxOR thallium flux fluorescence; zero = vehicle mean+3SD, 100% = vehicle-minus-blank window; activity increase over 3SD of controls, % at 10 µM;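 active means signal rise of at least 3 SD above the untreated control mean, in both duplicate wells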;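 further: counter screen of KCNQ2 potentiator hits so any rise reflects channel-independent effects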
KCNQ1 sel pot = tests whether KCNQ2 potentiators also act on human KCNQ1; shares compounds with KCNQ2 pot; CHO KCNQ1 stable, FluxOR thallium flux fluorescence; beyond 3SD, as % of vehicle-control signal; activation over 3SD threshold, % at 10 µM; 1,200 compounds, 28% hits;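 active means fluorescence ratio rise of at least 3 SD of vehicle wells above their mean, in both replicate wells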
KCNQ2 pot conf = rat KCNQ2 channel potentiator confirmation; 1,200 compounds, 68% hits; potentiation, less the hit threshold, % at 10 µM; shares compounds with KCNQ2 pot; CHO-KCNQ2 cells, FluxOR thallium flux fluorescence; AID 2287;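 active means fluorescence ratio rising 3 SD or more over the vehicle control mean in both replicates, plus primary screen hit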;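 further: peak minus minimum thallium fluorescence divided by baseline after K/Tl stimulus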
Kir21 spec = mouse Kir2.1 off-target activity of KCNQ2 potentiators; HEK293 Kir2.1, FluxOR thallium flux fluorescence; AID 2345; activity over 3SD threshold, % at 10 µM; shares compounds with KCNQ2 pot; 1,200 compounds, 2% hits;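 active means fluorescence ratio rise of at least 3 SD above the vehicle-control mean, seen in both replicates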
KCNQ2 W236L pot = KCNQ2 potentiators acting on retigabine-insensitive rat KCNQ2 W236L mutant; shares compounds with KCNQ2 pot; CHO KCNQ2-W236L, automated patch clamp current; current increase over 3SD of negative controls (%), stronger effect = higher value, % at 25 µM; 940 compounds, 10% hits; AID 2558;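 active means current increase at least 3 SD of the untreated controls above them in both duplicate recordings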
Large screens that a line does not name were inactive (follow-up assays come after a bar, where shown). Hits are enriched below; roughly 1.6% of the tested compounds scored in any of these assays.

Clc1cccc2sc(-c3nnc(-c4ccccc4)o3)c(Cl)c12	none
Cc1noc(C)c1COC(=O)CCN1c2ccccc2Sc2ccccc21	none (no result: KCNQ2 pot) | Kir21 conf inh 70% | HEK293 Tl flux inactive
Cc1cccc(C(=O)NNC(=O)C(=O)NC(C)(C)C)c1	none
c1ccc(Cc2noc(CN3CCN(CCOc4ccccc4)CC3)n2)cc1	none (no result: KCNQ2 pot)
Cc1ccc(C(C)C)c(OCC(=O)NC2CCN(C)CC2)c1	none (no result: KCNQ2 pot)
Fc1ccc(-n2cc(-c3ccccc3)c3c(NN4CCOCC4)ncnc32)cc1	none
CCOc1ccc(S(=O)(=O)NCc2ccc3c(c2)OCO3)cc1NC(C)=O	none
C=CCOC(=O)/C(=C\c1ccccc1)NC(=O)c1ccc(C)cc1	none (no result: KCNQ2 pot)
COc1ccccc1NC(=O)C(C)OC(=O)Cc1n[nH]c(=O)c2ccccc12 (configuration not stated)	none
CNC(=O)C1CC(=O)N(CCCc2ccccc2)C(=Nc2ccccc2)S1 (configuration not stated)	none
Cc1cc(/C=C2\C(=N)N3N=C(S(C)(=O)=O)SC3=NC2=O)c(C)n1Cc1ccccc1	none
Cn1ncc2c(O/N=C(\N)c3ccc(C(C)(C)C)cc3)ncnc21	KCNQ2 pot 6.2 | Kir21 conf inh inactive | HEK293 Tl flux inactive | CHO-K1 Tl ctr 47 | KCNQ1 sel pot inactive | KCNQ2 pot conf 6.1 | Kir21 spec inactive | KCNQ2 W236L pot inactive
COc1cccc(N2CCN(C(=O)c3cccn4c(=O)c5c(C)c(C)sc5nc34)CC2)c1	none (no result: KCNQ2 pot)
Cc1nc(C(N)=O)c(N)n1CCc1ccccc1	none (no result: KCNQ2 pot)
CC(C)(C)c1ccc(C(=O)NC(=S)N2CCCCCC2)cc1	KCNQ2 pot 8.8 | Kir21 conf inh inactive | HEK293 Tl flux 268% | CHO-K1 Tl ctr inactive | KCNQ1 sel pot 37 | KCNQ2 pot conf 0.7 | Kir21 spec inactive | KCNQ2 W236L pot 4.9%
O=C(O)c1ccc(CNC(=O)C23CC4CC(CC(C4)C2)C3)cc1	none
O=C(NC1CCCc2ccccc21)c1cccc(Br)c1 (configuration not stated)	none (no result: KCNQ2 pot)
COc1ccc(C(=O)NC(=S)N(Cc2ccccc2)Cc2ccccc2)cc1	KCNQ2 pot 19 | Kir21 conf inh inactive | HEK293 Tl flux 199% | CHO-K1 Tl ctr 136 | KCNQ1 sel pot inactive | KCNQ2 pot conf inactive | Kir21 spec inactive | KCNQ2 W236L pot inactive
Cc1c(C(=O)NC2CCN(Cc3ccccc3)C2)oc2ccc(Br)cc12 (configuration not stated)	none (no result: KCNQ2 pot) | Kir21 conf inh 60% | HEK293 Tl flux inactive
S=c1nc(C2CCCCC2)n(-c2ccccc2)[nH]1	KCNQ2 pot 11 | Kir21 conf inh inactive | HEK293 Tl flux 262% | CHO-K1 Tl ctr 42 | KCNQ1 sel pot inactive | KCNQ2 pot conf 22 | Kir21 spec inactive | KCNQ2 W236L pot inactive
Oc1ccccc1Nc1nc(NCc2ccco2)c2ccccc2n1	none (no result: KCNQ2 pot)
C/C=C/c1ccc(OCC(O)CN2CCCCC2CC)c(OC)c1 (configuration not stated)	none (no result: KCNQ2 pot)
Cc1cc(C)cc(S(=O)(=O)c2cn(C)c3cc(N4CCN(C)CC4)c(F)cc3c2=O)c1	none (no result: KCNQ2 pot)
CCOC(=O)c1c(CSc2ccsc2)n(C)c2cc(Br)c(O)c(CN(C)C)c12	none (no result: KCNQ2 pot) | Kir21 conf inh 60.5% | HEK293 Tl flux 66.5%
CN(Cc1ccco1)C(=O)C1CCCN(c2ncnc3c2nc2n3CCCCC2)C1 (configuration not stated)	none
CCc1cccc(OCC(=O)Nc2ccccc2N2CCCC2)c1	none (no result: KCNQ2 pot)
Cc1ccc(S(=O)(=O)CC(O)COc2ccc(F)cc2Cl)c(C)c1 (configuration not stated)	none | Kir21 conf inh 52% | HEK293 Tl flux inactive
COc1ccc(Nc2ccnc3ccccc23)cc1	none | Kir21 conf inh 14.5% | HEK293 Tl flux inactive
CC(NC(=O)Cc1ccccc1)c1ccc(F)cc1 (configuration not stated)	none
O=C(Cc1ccc(-n2cnnn2)cc1)NC12CC3CC(CC(C3)C1)C2	KCNQ2 pot 6.18 | Kir21 conf inh inactive | HEK293 Tl flux inactive | CHO-K1 Tl ctr 83.0 | KCNQ1 sel pot inactive | KCNQ2 pot conf 3.4 | Kir21 spec inactive | KCNQ2 W236L pot inactive
COc1ccc(OC)c(NC(=O)CSc2nc(=O)n(Cc3ccccn3)c3c2CCC3)c1	none
CN1CCN(CC(=O)N2c3ccccc3C(C)(c3ccccc3)CC2(C)C)CC1 (configuration not stated)	none (no result: KCNQ2 pot) | Kir21 conf inh 58% | HEK293 Tl flux inactive
O=S(=O)(NCCc1ccccn1)c1ccc(OC(F)(F)F)cc1	none (no result: KCNQ2 pot)
COc1ccc(-c2csc(NC(=S)NC(=O)c3ccco3)n2)cc1Br	KCNQ2 pot 5.7 | Kir21 conf inh inactive | HEK293 Tl flux inactive | CHO-K1 Tl ctr 30 | KCNQ1 sel pot 22 | KCNQ2 pot conf inactive | Kir21 spec inactive
CCSc1nc2c(c(-c3ccc(C)o3)c1C#N)CCCC2	none (no result: KCNQ2 pot)
O=c1c2c(-c3cccs3)csc2[nH]c(=S)n1-c1ccccc1	none
C=CCn1c(NCc2ccc(OC)cc2)nc2ccccc21	none (no result: KCNQ2 pot)
O=C(NCCCO)C(=O)NCc1ccncc1	none
O=C(OCc1ccc([N+](=O)[O-])cc1)c1ccc(N2CCCC2)c([N+](=O)[O-])c1	none (no result: KCNQ2 pot)
CCNC1CCS(=O)(=O)C1 (configuration not stated)	none (no result: KCNQ2 pot)
COc1cc2[nH]c(C(=O)NCCc3ccccc3)cc2c(OC)c1OC	none
Cc1ccc(N(CC(=O)NC2CCCCC2)S(=O)(=O)c2cccs2)cc1	none
O=C(COC(=O)Cc1cccc(C(F)(F)F)c1)Nc1ccccc1	none
CCOc1cc(S(=O)(=O)n2cc(-c3ccc(F)cc3)c(N)n2)cc(OCC)c1OCC	none (no result: KCNQ2 pot)
O=C(NC(=S)Nc1ccc(N2CCCCC2)c(Cl)c1)c1cccs1	KCNQ2 pot 6.56 | Kir21 conf inh inactive | HEK293 Tl flux inactive | CHO-K1 Tl ctr 9.4 | KCNQ1 sel pot 11.0 | KCNQ2 pot conf 1.0 | Kir21 spec inactive | KCNQ2 W236L pot inactive
CNC(=S)N1CCN(c2ccc(Cl)c(Cl)c2)CC1	none
COc1cccc(CC(=O)Nc2ccc3nc(C)sc3c2)c1	none (no result: KCNQ2 pot)
COc1cccc(NC(=O)c2csc3c2CCCC3)c1	KCNQ2 pot 8 | Kir21 conf inh inactive | HEK293 Tl flux inactive | CHO-K1 Tl ctr inactive | KCNQ1 sel pot inactive | KCNQ2 pot conf 1.2 | Kir21 spec inactive | KCNQ2 W236L pot inactive
CCN(CC)C(=S)SCC(=O)c1ccc(F)cc1	none (no result: KCNQ2 pot)
CCN(CC(=O)Nc1ccc(S(=O)(=O)N2CCCCC2)cc1)Cc1ccccc1	none (no result: KCNQ2 pot)
